According to PubChem BioAssay AID651956 (Broad Institute, 2012):
Entries with a potency or affinity are not part of this list. Records with an inconclusive call do not appear. Active and inactive are the calls of the source.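 The calls were made as follows: active = in every test run, a fitted half-maximal concentration for signal decrease at or below twice the highest tested concentration; inconclusive = runs disagree, flat 30 to 70% decrease, or poor fit; inactive = the rest.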

Assay: miR-122 activators in hepatoma reporter cells, dose response, cell-based, Huh7 psiCHECK-miR122, Renilla luciferase, cherry-picked (AID 651956);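 also: Renilla luciferase from a miR-122 sensor reporter so lower signal means miR-122 activation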
Conditions: 48 h; series mostly up to 35 µM

SMILES | outcome
CN1C(=O)c2cc(NC(=O)c3cccs3)ccc2OC[C@H]2O[C@@H](CC(=O)N3CCCCC3)CC[C@H]21 | inactive
Cc1ccc(C(=O)n2nc(-c3ccccc3)nc2NCc2ccco2)cc1 | inactive
O=C(NCC(c1cccnc1)N1CCOCC1)NC1CCCCC1 (stereo unspecified) | inactive
CC(=O)N1[C@H](CO)[C@@H](c2ccccc2)[C@H]1CN(C(=O)NC(C)C)C1CCCC1 | inactive
COCC(=O)Nc1ccc2c(c1)C(=O)N(C)[C@@H]1CC[C@H](CC(=O)NCc3ccccc3F)O[C@H]1CO2 | inactive
CCCC(=O)Nc1ccc2c(c1)C(=O)N(C)[C@H]1CC[C@H](CC(=O)NCCN3CCCCC3)O[C@@H]1CO2 | inactive
COC(=O)C[C@@H]1CC[C@H]2[C@@H](COc3ccc(NC(=O)c4ccc(C(F)(F)F)cc4)cc3C(=O)N2C)O1 | inactive
C/C=C/c1ccc([C@H]2[C@H](CO)N[C@H]2CN(C)S(=O)(=O)c2ccccc2)cc1 | inactive
N#Cc1ccc(C(=O)Nc2ccc(N3CCN(C(=O)c4ccco4)CC3)cc2)c(F)c1 | inactive
Cc1nc(C)c(C(=O)Nc2ccc(Oc3ccccc3)cc2)o1 | inactive
CO[C@H]1CN(C)C(=O)c2cc(NC(C)=O)ccc2OC[C@@H](C)N(C(=O)c2ccccn2)C[C@H]1C | inactive
O=C(CN1CCN(c2nc(-c3ccccc3)cs2)CC1)Nc1ccc2c(c1)OCO2 | inactive
CCCCN1C=C(C(=O)OC)C(c2ccccc2C(F)(F)F)C(C(=O)OC)=C1 | inactive
COc1cccc(CNC(=O)C[C@H]2CC[C@@H]3[C@@H](COc4ccc(NC(C)=O)cc4C(=O)N3C)O2)c1 | inactive
C/C(=N\Nc1cc(N2CCCCC2)nc(C)n1)c1ccc(Br)cc1 | inactive
CC(=O)Nc1ccc(-c2cc(-c3ccc(NC(C)=O)cc3)nc(-c3ccc(NC(C)=O)cc3)n2)cc1 | inactive
CC(C)C(=O)Nc1ccc2c(c1)C(=O)N(C)[C@@H]1CC[C@@H](CC(=O)NCCc3ccccc3)O[C@H]1CO2 | inactive
COc1ccccc1C(=O)N1C[C@@H]2[C@H](c3ccccc31)[C@H](CO)N2CC1CCCC1 | inactive

SMILES | outcome
C[C@@H]1CN([C@@H](C)CO)S(=O)(=O)c2ccc(C#Cc3ccccc3F)cc2O[C@H]1CN(C)C(=O)c1ccc2c(c1)OCO2 | inactive
COc1ccc(C(NC(C)=O)c2cc(Cl)c3cccnc3c2O)cc1 (stereo unspecified) | inactive
CN1C(=O)c2cc(NC(=O)c3cccs3)ccc2OC[C@H]2O[C@H](CC(=O)NCCN3CCCCC3)CC[C@H]21 | inactive
CNC(=O)C[C@H]1CC[C@H]2[C@H](COc3ccc(NC(=O)c4cccc(OC)c4)cc3C(=O)N2C)O1 | inactive
CCCNC(=O)C[C@@H]1CC[C@@H]2[C@H](COc3ccc(NC(=O)Nc4ccccc4F)cc3C(=O)N2C)O1 | inactive
CCCNC(=O)C[C@@H]1CC[C@@H]2[C@@H](COc3ccc(NC(=O)Nc4ccccc4F)cc3C(=O)N2C)O1 | inactive
C/C=C/c1ccc([C@@H]2[C@H](CO)N[C@H]2CN(CC)C(=O)CN2CCOCC2)cc1 | inactive
N#CC1=C(N)Oc2c(ccc3cccnc23)C1c1ccccc1 (stereo unspecified) | inactive
C/C=C/c1ccc([C@H]2[C@@H](CO)N[C@@H]2CN(CC(C)C)C(=O)c2ccccn2)cc1 | inactive
CCNC(=O)Nc1ccc2c(c1)C(=O)N(C)[C@H]1CC[C@H](CC(=O)Nc3ccccc3F)O[C@@H]1CO2 | inactive
CNC(=O)C[C@@H]1CC[C@@H]2[C@@H](COc3ccc(NC(=O)Cc4cccs4)cc3C(=O)N2C)O1 | inactive
Cc1cc2n(n1)C(c1cn(-c3ccccc3)nc1C)Nc1c(C)cccc1-2 (stereo unspecified) | inactive
COc1cccc(-c2nn(-c3ccccc3)cc2CO)c1 | inactive
CCCNC(=O)C[C@@H]1CC[C@H]2[C@@H](COc3ccc(NC(=O)c4ccc(C(F)(F)F)cc4)cc3C(=O)N2C)O1 | inactive
CN1C(=O)c2cc(NC(=O)C3CCOCC3)ccc2OC[C@H]2O[C@H](CC(=O)NCc3ccc4c(c3)OCO4)CC[C@@H]21 | inactive
COc1ccc(CN2CCN(Cc3cccn3-c3ncccn3)CC2CCO)c(C)c1C (stereo unspecified) | inactive
CN1C(=O)c2cc(NC(=O)c3cccs3)ccc2OC[C@H]2O[C@@H](CC(=O)NCCN3CCCCC3)CC[C@@H]21 | inactive
CCCNC(=O)Nc1ccc2c(c1)C(=O)N(C)[C@@H]1CC[C@H](CC(=O)NCC3CCCCC3)O[C@H]1CO2 | inactive
